In PubChem BioAssay one finds growth inhibition, inhibition and outcome data, which are given here for 19 molecules.

One may read the inhibition as the change of the read-out against control, counted positive when it falls.

A short description of experiment [1]: antimalarial activity against Dd2 strain (AID 2302;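 active = growth inhibition above 50% at the single 2 µM test dose, taken to imply half-maximal potency below 2 µM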;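 note: 0% = DMSO untreated growth and 100% = chloroquine plus artemisinin killed control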). To be noted: P. falciparum Dd2 in RBCs, LDH growth readout, 72 h; at 2 µM; active compounds read high.
The nature of experiment [2]: human hepatoma cell viability loss – ATP luminescence, cytotoxicity control for P. falciparum antimalarial project, primary screen (AID 2303;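 active = inhibition above 50%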;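 note: 0% = DMSO wells and 100% = digitonin-killed cells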). The following applies: HepG2 viability, 24-48 h, at 10 µM, active compounds read high.
The target in experiment [3] is L-lactate dehydrogenase (Plasmodium falciparum (isolate CDC / Honduras)) (UniProt Q27743). In words: PfLDH activity inhibition – cell lysate, 3D7 strain, counter-screen for P. falciparum growth inhibition project (AID 2304).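 Note: 0% = vehicle and 100% = reference inhibitor.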 To be noted: P. falciparum 3D7 crude extract, LDH APAD/NBT absorbance; at 2 µM; active compounds read high. Background: A counterscreen serves to expose hits that act by an unwanted route or on another target.
Chain of L-lactate dehydrogenase (Plasmodium falciparum (isolate CDC / Honduras)) (Q27743 whole entry, looked up): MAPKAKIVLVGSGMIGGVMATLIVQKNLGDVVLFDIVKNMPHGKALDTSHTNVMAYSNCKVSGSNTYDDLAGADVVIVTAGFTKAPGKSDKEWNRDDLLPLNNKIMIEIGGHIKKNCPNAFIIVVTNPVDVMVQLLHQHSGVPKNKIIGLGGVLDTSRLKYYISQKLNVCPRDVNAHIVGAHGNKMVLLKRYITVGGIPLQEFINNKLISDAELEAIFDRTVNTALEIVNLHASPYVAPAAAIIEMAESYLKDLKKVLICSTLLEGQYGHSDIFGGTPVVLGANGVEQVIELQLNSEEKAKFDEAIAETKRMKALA

The nature of experiment [4]: inhibition of 3D7 malaria parasite growth – strain 3D7 (AID 2306).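 Note: 0% = DMSO wells and 100% = chloroquine plus artemisinin control wells.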 To be noted: P. falciparum 3D7 erythrocytic growth, LDH absorbance, 72 h; at 2 µM; active compounds read high.
The target in experiment [5] is Calcium-dependent protein kinase 1 (Plasmodium falciparum (isolate 3D7)) (UniProt P62344). The experiment in a line: PfCDPK1 kinase inhibitors, biochemical, TCAMS library (AID 1159585; cut-off not given, nearly all actives have IC50 up to about 0.98 µM;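 note: inhibitors leave more ATP so luminescence rises with inhibition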). The following applies: recombinant PfCDPK1, Kinase-Glo ATP depletion luminescence. On the technique in general: Kinase-Glo measures the ATP left after a reaction by luminescence.
Chain of Calcium-dependent protein kinase 1 (Plasmodium falciparum (isolate 3D7)) (P62344 whole entry, looked up): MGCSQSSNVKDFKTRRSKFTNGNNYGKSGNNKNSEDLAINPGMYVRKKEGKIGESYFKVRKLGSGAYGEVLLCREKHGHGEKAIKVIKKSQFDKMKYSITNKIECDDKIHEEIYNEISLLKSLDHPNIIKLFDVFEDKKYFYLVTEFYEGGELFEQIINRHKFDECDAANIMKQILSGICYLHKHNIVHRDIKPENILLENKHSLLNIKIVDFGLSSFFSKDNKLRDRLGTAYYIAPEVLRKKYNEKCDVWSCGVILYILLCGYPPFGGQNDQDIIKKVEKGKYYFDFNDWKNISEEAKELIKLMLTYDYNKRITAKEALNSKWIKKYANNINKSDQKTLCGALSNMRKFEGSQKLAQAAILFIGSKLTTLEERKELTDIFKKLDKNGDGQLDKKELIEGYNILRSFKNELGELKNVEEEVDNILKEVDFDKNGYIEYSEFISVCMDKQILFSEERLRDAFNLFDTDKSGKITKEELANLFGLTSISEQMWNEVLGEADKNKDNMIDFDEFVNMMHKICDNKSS
Experiment [6] deals with Plasmodium falciparum protein kinase 6 (PK6, PF3D7_1337100) (UniProt Q8IDW1). In words: PfPK6 kinase inhibitors, biochemical, TCAMS library (AID 1159586). To be noted: recombinant PfPK6, Kinase-Glo ATP depletion luminescence.
Chain of Plasmodium falciparum protein kinase 6 (PK6, PF3D7_1337100) (Q8IDW1 1-305): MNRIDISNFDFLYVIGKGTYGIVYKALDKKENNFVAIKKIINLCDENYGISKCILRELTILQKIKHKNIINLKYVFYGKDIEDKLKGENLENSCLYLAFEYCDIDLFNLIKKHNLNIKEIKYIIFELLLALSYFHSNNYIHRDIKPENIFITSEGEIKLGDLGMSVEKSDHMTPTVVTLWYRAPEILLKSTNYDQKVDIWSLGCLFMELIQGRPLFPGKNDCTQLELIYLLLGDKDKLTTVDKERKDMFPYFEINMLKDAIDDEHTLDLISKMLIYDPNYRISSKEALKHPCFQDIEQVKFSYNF
The target of experiment [7] is Protein kinase 7 (PK7), Plasmodium falciparum 3D7 (PF3D7_0213400) (UniProt Q7YTF7). The experiment in a line: inhibition of Plasmodium PK7 catalytic activity – biochemical, TCAMS antimalarial set, Kinase-Glo luminescence (AID 1159587). The following applies: recombinant PfPK7, Kinase-Glo ATP depletion luminescence.
Chain of Protein kinase 7 (PK7), Plasmodium falciparum 3D7 (PF3D7_0213400) (Q7YTF7 1-343): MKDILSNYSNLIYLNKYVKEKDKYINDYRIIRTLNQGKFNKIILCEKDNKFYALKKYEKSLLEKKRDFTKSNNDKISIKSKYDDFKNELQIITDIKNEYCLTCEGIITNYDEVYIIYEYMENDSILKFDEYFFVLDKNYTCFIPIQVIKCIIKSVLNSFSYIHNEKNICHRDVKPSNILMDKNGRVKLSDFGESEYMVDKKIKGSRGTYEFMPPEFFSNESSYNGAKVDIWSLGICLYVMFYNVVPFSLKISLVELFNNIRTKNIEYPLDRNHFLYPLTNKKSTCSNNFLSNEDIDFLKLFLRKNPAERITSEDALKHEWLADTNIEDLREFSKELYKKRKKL
The target of experiment [8] is Calcium-dependent protein kinase 4 (Plasmodium falciparum (isolate 3D7)) (UniProt Q8IBS5). The experiment in a line: PfCDPK4 kinase inhibitors, biochemical, TCAMS library (AID 1159588; cut-off not given, nearly all actives have IC50 up to about 0.91 µM). The following applies: recombinant PfCDPK4, Kinase-Glo ATP depletion luminescence.
Chain of Calcium-dependent protein kinase 4 (Plasmodium falciparum (isolate 3D7)) (Q8IBS5 whole entry, looked up): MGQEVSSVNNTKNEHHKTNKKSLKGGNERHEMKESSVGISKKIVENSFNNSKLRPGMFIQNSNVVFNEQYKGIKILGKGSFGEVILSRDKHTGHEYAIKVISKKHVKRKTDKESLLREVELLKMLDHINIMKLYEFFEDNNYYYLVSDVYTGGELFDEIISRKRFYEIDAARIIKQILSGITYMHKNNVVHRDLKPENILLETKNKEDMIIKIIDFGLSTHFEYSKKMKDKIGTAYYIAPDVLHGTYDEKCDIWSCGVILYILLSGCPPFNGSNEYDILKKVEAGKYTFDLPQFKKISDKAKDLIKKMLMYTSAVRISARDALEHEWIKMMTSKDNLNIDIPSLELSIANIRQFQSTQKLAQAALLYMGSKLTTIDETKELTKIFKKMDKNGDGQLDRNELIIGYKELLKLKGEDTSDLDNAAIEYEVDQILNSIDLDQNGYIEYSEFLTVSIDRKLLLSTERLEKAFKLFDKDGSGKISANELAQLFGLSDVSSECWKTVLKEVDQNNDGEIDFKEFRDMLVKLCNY

Values without a mark were called inactive. For some assays here: Potency and affinity values are given separately. The source made the active and inactive calls. Unless noted, the rule behind the calls is not given here.

Turning to `Cc1cc(C)c(-c2n[nH]c3c2C(c2cccc(Cl)c2)N(Cc2ccco2)C3=O)c(O)c1` (configuration not stated), the growth inhibition in experiment [1] is 89% (active); in experiment [4], 96% (active). Also, the inhibition was -3% in experiment [2] and -1% in experiment [3]. For the same molecule, the result in experiment [5], in experiment [6], in experiment [7] and in experiment [8] was inactive.
Regarding `O=C(NCc1ccco1)c1ccc(CN2CCN(C(c3ccccc3)c3ccccc3)CC2)cc1`, the growth inhibition is 92% (active) in experiment [1] and 96% (active) in experiment [4]. Further, the inhibition in experiment [2] is 6%; in experiment [3], -1%. Besides, the outcome in experiment [5], in experiment [6], in experiment [7] and in experiment [8] was inactive.
Regarding `Oc1ccc2[nH]cc(C3CCN(CCCNCc4ccc(-c5ccccc5)cc4)CC3)c2c1`, the growth inhibition was -1% in experiment [1] and 101% (active) in experiment [4]. Moreover, the inhibition in experiment [2] was 22%; in experiment [3] it was -4%. In addition, the result in experiment [5], in experiment [6], in experiment [7] and in experiment [8] was inactive.
In the case of `FC(F)(F)c1cccc(CNCC2CCN(CC3CCCCC3)CC2)c1`, the growth inhibition is 24% in experiment [1] and 101% (active) in experiment [4]. Besides, the inhibition in experiment [2] is 21%; in experiment [3], 3%. Besides, the outcome in experiment [5], in experiment [6], in experiment [7] and in experiment [8] was inactive.
As to `O=C(Nc1cccc(-c2ccc(-c3nc4ccccc4[nH]3)cc2)c1)c1csnn1`, the values for the growth inhibition in experiment [1] and in experiment [4] were 21% and 91% (active), respectively. Further, the inhibition was 31% in experiment [2] and 0% in experiment [3]. Further, the outcome in experiment [5], in experiment [6], in experiment [7] and in experiment [8] was inactive.
As for `Cc1cc(NC2CCCC2)nc(Nc2ccccc2C)n1`, the growth inhibition in experiment [1] is 20%; in experiment [4] it was 88% (active). Also, the values for the inhibition in experiment [2] and in experiment [3] were -2% and 2%, respectively. Further, the outcome in experiment [5], in experiment [6], in experiment [7] and in experiment [8] was inactive.
With `O=C(/C=C/c1ccc(Cl)cc1)NCCCCCN1CCCN(C(=O)Nc2ccc(F)c(Cl)c2)CC1`, the growth inhibition in experiment [1] is 6%; in experiment [4], 94% (active). The inhibition is 29% in experiment [2] and 1% in experiment [3]. Also, the result in experiment [5], in experiment [6], in experiment [7] and in experiment [8] was inactive.
`COc1ccc(CCNCCCCCCNCCCc2ccc(Cl)cc2)cc1OC`: the growth inhibition in experiment [1] was 2%; in experiment [4] it was 96% (active). Also, the values for the inhibition in experiment [2] and in experiment [3] were 36% and 1%, respectively. Moreover, the result in experiment [5], in experiment [6], in experiment [7] and in experiment [8] was inactive.
As to `Cc1cccc2[nH]c(-c3ccc(-c4ccc(CN5CCN(CCO)CC5)cc4)s3)nc12`, the results for the growth inhibition in experiment [1] and in experiment [4] were 47% and 92% (active), respectively. The inhibition in experiment [2] was 34%; in experiment [3], 0%. The result in experiment [5], in experiment [6], in experiment [7] and in experiment [8] was inactive.
Regarding `CN(C)c1ccc(-c2ccc(C(=O)NC3CCN(Cc4ccc5c(c4)OCCO5)CC3)s2)cc1`, the growth inhibition in experiment [1] was 73% (active); in experiment [4], 100% (active). In addition, the results for the inhibition in experiment [2] and in experiment [3] were 36% and -2%, respectively. The result in experiment [5], in experiment [6], in experiment [7] and in experiment [8] was inactive.
`Cc1cc(C)cc(Oc2c(C(F)(F)F)oc3c(CN4CC(C)OC(C)C4)c(O)ccc3c2=O)c1` (configuration not stated): the growth inhibition is 54% (active) in experiment [1] and 89% (active) in experiment [4]. In addition, the values for the inhibition in experiment [2] and in experiment [3] were 5% and 1%, respectively. Further, the result in experiment [5], in experiment [6], in experiment [7] and in experiment [8] was inactive.
Turning to `COc1ccc2c(c1)OC(C)(C)CC2=NOS(=O)(=O)c1ccc(C)cc1`, the values for the growth inhibition in experiment [1] and in experiment [4] were 12% and 97% (active), respectively. The inhibition in experiment [2] was 10%; in experiment [3], 4%. The result in experiment [5], in experiment [6], in experiment [7] and in experiment [8] was inactive.
Take `CC(C)CC(NC(=O)c1cccc(OCCN2CCOCC2)c1)C(=O)NC(/C=N/NC(=O)c1ccccc1)CCc1ccccc1` (configuration not stated): the growth inhibition is 88% (active) in experiment [1] and 96% (active) in experiment [4]. The inhibition is -5% in experiment [2] and -9% in experiment [3]. For the same molecule, the outcome in experiment [5], in experiment [6], in experiment [7] and in experiment [8] was inactive.
For `COc1ccc(NC(=O)c2ccc(-c3nc(-c4cccc(C(F)(F)F)c4)cs3)cc2)cc1N1CCN(C)CC1`, the values for the growth inhibition in experiment [1] and in experiment [4] were 59% (active) and 98% (active), respectively. The figures for the inhibition in experiment [2] and in experiment [3] were 29% and 6%, respectively. Moreover, the result in experiment [5], in experiment [6], in experiment [7] and in experiment [8] was inactive.
Turning to `FC(F)(F)c1ccc2nc(-c3ccc(-c4cccc(CNCCN5CCNCC5)c4)cc3)[nH]c2c1`, the growth inhibition in experiment [1] was 2%; in experiment [4] it was 92% (active). For the same molecule, the inhibition was 13% in experiment [2] and -1% in experiment [3]. For the same molecule, the result in experiment [5], in experiment [6], in experiment [7] and in experiment [8] was inactive.
With `Brc1cccc(Nc2nccc(Nc3ccc(Oc4ccccc4)cc3)n2)c1`, the figures for the growth inhibition in experiment [1] and in experiment [4] were 5% and 89% (active), respectively. For the same molecule, the figures for the inhibition in experiment [2] and in experiment [3] were -6% and -4%, respectively. Besides, the outcome in experiment [5], in experiment [6], in experiment [7] and in experiment [8] was inactive.
Turning to `Cc1cc(N[C@@H](Cc2ccccc2)C(=O)NC2CCCC2)nc(NCCOc2ccccc2)n1`, the growth inhibition is 48% in experiment [1] and 98% (active) in experiment [4]. Moreover, the inhibition in experiment [2] is 40%; in experiment [3], 0%. Moreover, the outcome in experiment [5], in experiment [6], in experiment [7] and in experiment [8] was inactive.
In the case of `Cc1cc(N2CCCC2)nc(Nc2ccc(NC(=O)c3ccc4c(c3)OCO4)cc2)n1`, the growth inhibition in experiment [1] was 67% (active); in experiment [4] it was 101% (active). The inhibition was 26% in experiment [2] and -4% in experiment [3]. For the same molecule, the result in experiment [5], in experiment [6], in experiment [7] and in experiment [8] was inactive.
Turning to `CN(CCc1ccccn1)c1cccc2c1nc(-c1cccnc1)n2CCNCc1ccccc1`, the growth inhibition in experiment [1] is 97% (active); in experiment [4] it was 90% (active). The inhibition in experiment [2] is 12%; in experiment [3] it was 2%. Further, the outcome in experiment [5], in experiment [6], in experiment [7] and in experiment [8] was inactive.
